According to PubChem BioAssay (EPA / NIEHS):
Several values for one entry are separate records, joined by “and”; a condition that tells them apart may be missing. Equal values may be shown once. Results filed as inconclusive are left out. Some structures have more than one record in an assay (separate samples or runs), and their calls can disagree. Activity calls are given as the source filed them. Rule for the calls, unless noted: active = hit-call score of the fitted dose curve at least 0.9, where 1 is the maximum; inconclusive = response in the unintended direction; inactive = score below 0.9.

Assays:
[1] = Tanguay_ZF_120hpf_TR_legacy: (Legacy) Oregon State University Tanguay Lab 120 Hour Post-fertilization zebrafish Assay for Touch Response (AID 2283667)
In short: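 Tropical 5D wild-type zebrafish embryos statically exposed to 120 hpf at 28°C, sealed and dark-covered, 0.64% DMSO final; touch response scored as present/absent by brightfield microscopy at 120 hpf. Trimethyltin chloride 5 uM positive control; dead embryos not scored.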

[2] = CCTE_Simmons_CellTiterGLO_HEK293T: Viability Assessment in CCTE's Assays for Thyroperoxidase (TPO) Inhibition, Simmons Lab (AID 2283665);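 for AC50: cells exposed to compound for 24 h before readout; actives reduce ATP signal below DMSO vehicle meaning cytotoxicity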
In short: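 HEK293T, 10 000 cells/well, DMEM + 1% FBS; 8-pt titration 5 nM–87.5 uM [final], 0.5% DMSO; 24 hr, 37C, 5% CO2; CellTiter-Glo luminescence; n=3 biological replicates.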

[3] = CCTE_Padilla_ZF_144hpf_TERATOSCORE: (Legacy) CCTE's 144 Hour Post-fertilization zebrafish Assay Teratoscore, Padilla Lab (AID 2283679; active = hit-call score of the fitted dose curve at least 0.9, where 1 is the maximum; inactive = score below 0.9;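 for AC50: zebrafish embryos with chorions exposed by immersion from 6-8 hpf to 5 dpf with daily renewal; teratogenicity score from eye scoring of death hatching and malformations at 144 hpf; higher score means more developmental defects relative to DMSO baseline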)
In short: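 Larvae scored by eye at 144 hpf for death, hatching and malformations after a day in clean Hanks'. Before that, daily-renewed exposure at 80 uM (0.4% DMSO, 26C) from roughly 6-8 hpf through 5 dpf, 4 embryos per chemical.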

[4] = read-out: xenobiotic metabolism (CYP2C9), CYP2C9 (gene 1559); assay: CLD_CYP2C9_6hr: CellzDirect (CLD) Gene Expression Assay for xenobiotic metabolism (CYP2C9) at 6 hours (AID 2283664)
In short: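 Primary human hepatocytes dosed daily with test chemicals at multiple concentrations; harvested at 6 h. CYP2C9 mRNA induction measured by qNPA chemiluminescence. Gain of signal fitted against 0.2% DMSO vehicle; cytotoxicity annotated from phase-contrast morphology.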

[5] = read-out: alkyl and aryl transferase (GSTA2), GSTA2 (gene 2939); assay: CLD_GSTA2_6hr: CellzDirect (CLD) Gene Expression Assay for alkyl and aryl transferase (GSTA2) at 6 hours (AID 2283666)
In short: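 Primary human hepatocytes from two donor preparations were dosed daily with fresh compound at multiple concentrations, 0.2% DMSO vehicle. GSTA2 mRNA was measured at 6 hours by qNPA chemiluminescence; induction fitted relative to DMSO, with cytotoxicity flagged morphologically.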

[6] = read-out: organic anion transporter (SLCO1B1), SLCO1B1 (gene 10599); assay: CLD_SLCO1B1_6hr: CellzDirect (CLD) Gene Expression Assay for organic anion transporter (SLCO1B1) at 6 hours (AID 2283668);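 note: active means mRNA induction above DMSO baseline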
In short: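 Primary human hepatocytes dosed daily with test chemicals (multiple concentrations) in 0.2% DMSO vehicle; harvested at 6 h. SLCO1B1 mRNA quantified by qNPA chemiluminescence, fitted as gain-of-signal versus DMSO; cytotoxicity from phase-contrast morphology flagged alongside.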

[7] = read-out: sulfotransferase (SULT2A), SULT2A1 (gene 6822); assay: CLD_SULT2A_6hr: CellzDirect (CLD) Gene Expression Assay for sulfotransferase (SULT2A) at 6 hours (AID 2283669);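 note: hits raise transcript level above the DMSO vehicle baseline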
In short: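 Primary human hepatocytes from two donor preparations were dosed daily with chemicals or 0.2% DMSO and harvested at 6 h. Transcript induction read by qNPA chemiluminescence, fitted for gain of signal relative to DMSO; morphology-based cytotoxicity annotated.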

[8] = read-out: glucuronosyltransferase (UGT1A1), UGT1A1 (gene 54658); assay: CLD_UGT1A1_6hr: CellzDirect (CLD) Gene Expression Assay for glucuronosyltransferase (UGT1A1) at 6 hours (AID 2283672)
In short: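 Primary human hepatocytes from two donor preparations, dosed with fresh solutions in 0.2% DMSO, harvested at 6 h. UGT1A1 mRNA measured by qNPA chemiluminescence; induction fitted upward versus DMSO.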

[9] = read-out: xenobiotic metabolism (CYP1A1), CYP1A1 (gene 1543); assay: CLD_CYP1A1_24hr: CellzDirect (CLD) Gene Expression Assay for xenobiotic metabolism (CYP1A1) at 24 hours (AID 2283673);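 note: CYP1A1 mRNA level by quantitative nuclease protection with chemiluminescence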
In short: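 Primary human hepatocytes dosed daily with fresh solutions in 0.2% DMSO vehicle. mRNA measured at 24 h by quantitative nuclease protection assay with chemiluminescence; gain-of-signal fit versus DMSO, with morphology-based cytotoxicity flags.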

[10] = read-out: ABC Transporter (ABCB11), ABCB11 (gene 8647); assay: CLD_ABCB11_6hr: CellzDirect (CLD) Gene Expression Assay for ABC Transporter (ABCB11) at 6 hours (AID 2283675);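 note: hits raise ABCB11 mRNA level so AC50 marks induction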
In short: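 Human primary hepatocytes (two donor preparations) given fresh chemical daily at multiple concentrations, vehicle 0.2% DMSO. ABCB11 mRNA induction measured 6 h after dosing by qNPA chemiluminescence versus DMSO; cytotoxicity annotated from morphology.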

[11] = CLD_ACTIN_6hr: CellzDirect (CLD) Gene Expression Assay for Baseline Control (Actin) at 6 hours (AID 2283676);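 note: active means increased actin mRNA relative to DMSO vehicle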
In short: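 Primary human hepatocytes dosed with fresh chemical solutions (vehicle 0.2% DMSO), harvested at 6 h. Actin mRNA quantified by quantitative nuclease protection assay with chemiluminescent read-out, as background control relative to DMSO.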

[12] = read-out: Cytochrome P450 2B6 (Homo sapiens) (UniProt P20813); assay: CLD_CYP2B6_6hr: CellzDirect (CLD) Gene Expression Assay for xenobiotic metabolism (CYP2B6) at 6 hours (AID 2283677);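 note: actives raise CYP2B6 transcript above DMSO baseline so AC50 marks an inducer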
In short: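 Primary human hepatocytes dosed with chemicals at multiple concentrations, vehicle 0.2% DMSO; CYP2B6 mRNA induction measured 6 h after dosing by quantitative nuclease protection assay with chemiluminescence, gain of signal fitted relative to DMSO.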

[13] = read-out: Cytochrome P450 3A4 (Homo sapiens) (UniProt P08684); assay: CLD_CYP3A4_6hr: CellzDirect (CLD) Gene Expression Assay for xenobiotic metabolism (CYP3A4) at 6 hours (AID 2283680)
In short: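 Primary human hepatocytes (two donor preparations) dosed; CYP3A4 mRNA harvested at 6 h and quantified by qNPA chemiluminescence. Gain of signal fitted against 0.2% DMSO vehicle; cytotoxicity flagged by phase-contrast morphology.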

[14] = read-out: Glyceraldehyde-3-phosphate dehydrogenase (Homo sapiens) (UniProt P04406); assay: CLD_GAPDH_6hr: CellzDirect (CLD) Gene Expression Assay for Baseline Control (Glyceraldehyde 3-phosphate dehydrogenase) at 6 hours (AID 2283681);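 note: active means increased signal relative to DMSO vehicle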
In short: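 Primary human hepatocytes from two donor preparations, dosed at multiple concentrations with 0.2% DMSO vehicle; GAPDH mRNA measured 6 h after dosing by chemiluminescent quantitative nuclease protection assay (qNPA) on denatured lysates. Serves as background control; cytotoxicity annotated by morphology.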

[15] = read-out: xenobiotic metabolism (CYP1A2), CYP1A2 (gene 1544); assay: CLD_CYP1A2_24hr: CellzDirect (CLD) Gene Expression Assay for xenobiotic metabolism (CYP1A2) at 24 hours (AID 2283683)
In short: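 Primary human hepatocytes from two donor preparations dosed daily with multiple concentrations of chemical, 0.2% DMSO vehicle. CYP1A2 mRNA at 24 h quantified by qNPA chemiluminescence; gain of signal analyzed relative to DMSO. Cytotoxicity flagged by phase-contrast morphology.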

[16] = CLD_ACTIN_24hr: CellzDirect (CLD) Gene Expression Assay for Baseline Control (Actin) at 24 hours (AID 2283670)
In short: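 Primary human hepatocytes dosed over multiple concentrations with 0.2% DMSO vehicle; actin mRNA measured at 24 h by qNPA chemiluminescence. Background control endpoint, fitted as gain of signal versus DMSO.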

[17] = read-out: ABC Transporter (ABCB11), ABCB11 (gene 8647); assay: CLD_ABCB11_24hr: CellzDirect (CLD) Gene Expression Assay for ABC Transporter (ABCB11) at 24 hours (AID 2283674; active = hit-call score of the fitted dose curve at least 0.9, where 1 is the maximum; inactive = score below 0.9)
In short: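 Primary human hepatocytes were dosed daily for two days, with 0.2% DMSO vehicle. ABCB11 mRNA induction was measured at 24 hours by quantitative nuclease protection assay with chemiluminescence. Gain of signal was fitted relative to DMSO.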

[18] = read-out: Cytochrome P450 2C19 (Homo sapiens) (UniProt P33261); assay: CLD_CYP2C19_6hr: CellzDirect (CLD) Gene Expression Assay for xenobiotic metabolism (CYP2C19) at 6 hours (AID 2283678)
In short: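 Primary human hepatocytes from two donor preparations were dosed daily, with 0.2% DMSO as vehicle, and harvested 6 h after dosing. CYP2C19 mRNA induction was measured by qNPA chemiluminescence and fitted as gain of signal against DMSO.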

[19] = read-out: Cytochrome P450 (CYP24A1_1), CYP24A1 (gene 1591); assay: LTEA_HepaRG_CYP24A1_1: Life Technologies and Expression Analysis (LTEA) Assay for Cytochrome P450 (CYP24A1_1) using HepaRG (AID 2283671; active = hit-call score of the fitted dose curve at least 0.9, where 1 is the maximum; inactive = score below 0.9); conditions: mRNA level, 48 h; actives raise or lower the signal
In short: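 Differentiated human HepaRG cells in serum-free induction medium, exposed 48 h in duplicate to eight half-log concentrations from 100 uM top, 0.5% DMSO. Transcript measured by TaqMan qRT-PCR, normalised to ACTB, GAPDH, POLR2A; bidirectional fitting versus DMSO.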

Chain of Glyceraldehyde-3-phosphate dehydrogenase (Homo sapiens) (P04406 whole entry, looked up): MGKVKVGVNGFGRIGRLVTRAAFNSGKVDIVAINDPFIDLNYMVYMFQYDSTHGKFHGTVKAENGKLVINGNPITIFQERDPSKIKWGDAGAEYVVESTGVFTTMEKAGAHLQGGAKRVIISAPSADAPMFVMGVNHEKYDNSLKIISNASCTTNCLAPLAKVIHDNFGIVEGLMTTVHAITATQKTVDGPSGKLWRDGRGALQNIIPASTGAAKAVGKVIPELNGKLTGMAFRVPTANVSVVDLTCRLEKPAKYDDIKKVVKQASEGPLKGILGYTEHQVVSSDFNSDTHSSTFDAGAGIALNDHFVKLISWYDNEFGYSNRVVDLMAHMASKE
Chain of Cytochrome P450 3A4 (Homo sapiens) (P08684 whole entry, looked up): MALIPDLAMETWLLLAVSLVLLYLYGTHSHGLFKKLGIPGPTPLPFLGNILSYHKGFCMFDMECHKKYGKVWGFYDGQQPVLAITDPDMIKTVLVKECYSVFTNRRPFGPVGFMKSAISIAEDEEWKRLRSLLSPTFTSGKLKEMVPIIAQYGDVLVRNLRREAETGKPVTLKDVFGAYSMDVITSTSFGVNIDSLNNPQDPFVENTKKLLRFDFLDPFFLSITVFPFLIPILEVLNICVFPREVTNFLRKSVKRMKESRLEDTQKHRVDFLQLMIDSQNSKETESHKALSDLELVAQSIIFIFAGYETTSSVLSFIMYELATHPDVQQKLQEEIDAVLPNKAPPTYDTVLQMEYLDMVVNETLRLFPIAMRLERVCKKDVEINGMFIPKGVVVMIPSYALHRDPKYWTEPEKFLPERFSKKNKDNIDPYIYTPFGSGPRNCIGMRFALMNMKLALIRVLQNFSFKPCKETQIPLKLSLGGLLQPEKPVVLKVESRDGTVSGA
Chain of Cytochrome P450 2C19 (Homo sapiens) (P33261 whole entry, looked up): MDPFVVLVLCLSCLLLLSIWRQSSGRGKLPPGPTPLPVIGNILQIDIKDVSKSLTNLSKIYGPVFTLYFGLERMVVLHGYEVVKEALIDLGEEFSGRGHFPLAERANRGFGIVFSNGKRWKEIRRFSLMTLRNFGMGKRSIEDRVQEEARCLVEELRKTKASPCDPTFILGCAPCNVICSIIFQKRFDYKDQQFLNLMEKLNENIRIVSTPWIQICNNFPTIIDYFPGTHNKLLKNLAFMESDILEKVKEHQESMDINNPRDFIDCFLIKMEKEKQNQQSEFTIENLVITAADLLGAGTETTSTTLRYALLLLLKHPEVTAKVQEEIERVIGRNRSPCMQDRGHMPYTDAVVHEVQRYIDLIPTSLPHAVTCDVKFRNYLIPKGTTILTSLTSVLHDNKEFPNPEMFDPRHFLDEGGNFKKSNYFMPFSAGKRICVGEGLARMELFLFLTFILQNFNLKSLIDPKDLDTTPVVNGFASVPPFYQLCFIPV

SMILES: O=C(O)C(F)(F)C(F)(F)C(F)(F)C(F)(F)C(F)(F)F
- outcome [1]: inactive

SMILES: CCC(C)(c1ccc(O)cc1)c1ccc(O)cc1
- AC50 [2]: 37.4 µM (active)
- AC50 [1]: 42.4 µM (active)
- AC50 [3]: 15.5 µM (active) and 1.34 µM (active)

SMILES: CCC(C)(CC)c1cc(NC(=O)c2c(OC)cccc2OC)on1
- outcome [4]: inactive
- outcome [5]: inactive
- outcome [1]: inactive
- outcome [6]: inactive
- outcome [7]: inactive
- outcome [8]: inactive
- AC50 [9]: 20 µM (active)
- outcome [10]: inactive
- outcome [11]: inactive
- AC50 [12]: 0.116 µM (active)
- AC50 [3]: 58.2 µM (active)
- AC50 [13]: 0.0356 µM (active)
- outcome [14]: inactive
- AC50 [15]: 8.57 µM (active)

SMILES: CCSC(=O)N(CC)C1CCCCC1
- outcome [4]: inactive
- outcome [6]: inactive
- outcome [16]: inactive
- outcome [8]: inactive
- outcome [17]: inactive
- outcome [10]: inactive
- outcome [11]: inactive
- AC50 [12]: 3.97 µM (active)
- outcome [18]: inactive
- outcome [3]: inactive
- outcome [13]: inactive
- outcome [15]: inactive

SMILES: COS(=O)(=O)OC
- outcome [2]: inactive
- outcome [1]: inactive
- outcome [19]: inactive
- outcome [3]: inactive

SMILES: C[C@]12CCC(=O)C=C1CC[C@@H]1[C@@H]2CC[C@]2(C)C(=O)CC[C@@H]12
- outcome [2]: inactive
- AC50 [1]: 26.8 µM (active)
- AC50 [3]: 31.8 µM (active)

SMILES: CC(c1ccc(O)cc1)(c1ccc(O)cc1)c1ccc(O)cc1
- AC50 [2]: 36.9 µM (active)
- outcome [3]: inactive

SMILES: CCCCCCCCCc1ccc(O)cc1
- AC50 [2]: 15.7 µM (active)
- outcome [1]: inactive
- outcome [19]: inactive
- AC50 [3]: 61.4 µM (active)

SMILES: Oc1c(Cl)c(Cl)c(Cl)c(Cl)c1Cl
- outcome [2]: inactive
- outcome [1]: inactive
- AC50 [3]: 0.806 µM (active)

SMILES: Cc1ccccc1[N+](=O)[O-]
- outcome [1]: inactive

SMILES: O=C(O)C(F)(F)C(F)(F)C(F)(F)C(F)(F)C(F)(F)C(F)(F)C(F)(F)C(F)(F)F
- AC50 [2]: 21.8 µM (active)
- outcome [1]: inactive
- AC50 [3]: 53.7 µM (active)

SMILES: CCCCCCCCOC(=O)c1ccccc1C(=O)OCCCCCCCC
- outcome [2]: inactive
- outcome [1]: inactive
- outcome [3]: inactive

SMILES: COc1ccc(O)c(C(C)(C)C)c1
- AC50 [2]: 60.5 µM (active)
- outcome [1]: inactive
- AC50 [3]: 57.8 µM (active)

SMILES: c1ccc(-c2ccccc2)cc1
- AC50 [2]: 34.5 µM (active)
- outcome [1]: inactive
- AC50 [3]: 4.5 µM (active)
- outcome [3]: inactive

SMILES: CCC(=O)O[C@H]1CC[C@H]2[C@@H]3CCC4=CC(=O)CC[C@]4(C)[C@H]3CC[C@]12C
- AC50 [2]: 9.47 µM (active)
- outcome [1]: inactive
- AC50 [3]: 79.4 µM (active)

SMILES: Clc1ccc(C(Cl)(Cl)Cl)cc1
- outcome [2]: inactive
- outcome [1]: inactive

SMILES: Cc1ccccc1CO[C@@H]1C[C@@]2(C(C)C)CC[C@]1(C)O2
- AC50 [2]: 21.6 µM (active)
- outcome [5]: inactive
- outcome [1]: inactive
- outcome [6]: inactive
- outcome [7]: inactive
- outcome [8]: inactive
- outcome [9]: inactive
- outcome [11]: inactive
- AC50 [3]: 73.1 µM (active)
- outcome [14]: inactive
- AC50 [15]: 16.5 µM (active)

SMILES: Oc1ccc(C(c2ccc(O)cc2)(C(F)(F)F)C(F)(F)F)cc1
- AC50 [2]: 11 µM (active)
- AC50 [1]: 52.8 µM (active)
- AC50 [3]: 18.1 µM (active)

SMILES: CCOP(=S)(OCC)SCSC(C)(C)C
- AC50 [2]: 20.9 µM (active)
- outcome [1]: inactive
- AC50 [3]: 56.3 µM (active)

SMILES: N#Cc1ccc(N(CC(N)=O)CC(F)(F)F)cc1C(F)(F)F
- outcome [1]: inactive

SMILES: Sc1ccccc1
- outcome [2]: inactive
